The term inhibition denotes the share of the control response that was lost under treatment. A high value points to a strong effect.

Experiment [1] deals with Protein kinase C gamma type (Homo sapiens) (UniProt P05129). The following applies: at 1 µM.
Experiment [2] concerns the target T1, Protein kinase C iota type (Homo sapiens) (UniProt P41743).
T1 sequence (whole entry): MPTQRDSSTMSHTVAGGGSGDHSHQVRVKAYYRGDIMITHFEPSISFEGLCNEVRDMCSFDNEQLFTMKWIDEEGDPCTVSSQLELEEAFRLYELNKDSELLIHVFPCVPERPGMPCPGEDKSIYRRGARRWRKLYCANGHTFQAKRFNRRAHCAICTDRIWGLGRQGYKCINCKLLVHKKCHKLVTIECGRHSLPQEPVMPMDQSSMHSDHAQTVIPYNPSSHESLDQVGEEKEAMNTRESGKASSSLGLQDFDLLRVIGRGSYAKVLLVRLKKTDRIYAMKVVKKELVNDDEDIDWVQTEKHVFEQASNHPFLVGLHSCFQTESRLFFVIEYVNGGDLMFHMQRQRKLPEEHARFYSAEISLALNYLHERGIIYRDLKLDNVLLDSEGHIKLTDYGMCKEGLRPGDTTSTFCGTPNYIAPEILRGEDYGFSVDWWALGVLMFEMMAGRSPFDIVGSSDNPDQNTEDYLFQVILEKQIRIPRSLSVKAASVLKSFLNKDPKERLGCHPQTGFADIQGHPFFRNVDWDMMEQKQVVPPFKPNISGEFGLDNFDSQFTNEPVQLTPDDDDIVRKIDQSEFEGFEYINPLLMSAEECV
The following applies: at 0.1 µM.

Experiment [3] concerns the target T1, Protein kinase C iota type (Homo sapiens). The following applies: at 1 µM.
Experiment [4] addresses Protein kinase C theta type (Homo sapiens) (UniProt Q04759). The following applies: at 0.1 µM.
Experiment [5] has the same target. The following applies: at 1 µM.
The target in experiment [6] is Protein kinase C beta type (Homo sapiens) (UniProt P05771). The following applies: at 0.1 µM.
Experiment [7] has the same target. The following applies: at 1 µM.
Experiment [8] deals with T2, Serine/threonine-protein kinase D1 (Homo sapiens) (UniProt Q15139).
T2 sequence (whole entry): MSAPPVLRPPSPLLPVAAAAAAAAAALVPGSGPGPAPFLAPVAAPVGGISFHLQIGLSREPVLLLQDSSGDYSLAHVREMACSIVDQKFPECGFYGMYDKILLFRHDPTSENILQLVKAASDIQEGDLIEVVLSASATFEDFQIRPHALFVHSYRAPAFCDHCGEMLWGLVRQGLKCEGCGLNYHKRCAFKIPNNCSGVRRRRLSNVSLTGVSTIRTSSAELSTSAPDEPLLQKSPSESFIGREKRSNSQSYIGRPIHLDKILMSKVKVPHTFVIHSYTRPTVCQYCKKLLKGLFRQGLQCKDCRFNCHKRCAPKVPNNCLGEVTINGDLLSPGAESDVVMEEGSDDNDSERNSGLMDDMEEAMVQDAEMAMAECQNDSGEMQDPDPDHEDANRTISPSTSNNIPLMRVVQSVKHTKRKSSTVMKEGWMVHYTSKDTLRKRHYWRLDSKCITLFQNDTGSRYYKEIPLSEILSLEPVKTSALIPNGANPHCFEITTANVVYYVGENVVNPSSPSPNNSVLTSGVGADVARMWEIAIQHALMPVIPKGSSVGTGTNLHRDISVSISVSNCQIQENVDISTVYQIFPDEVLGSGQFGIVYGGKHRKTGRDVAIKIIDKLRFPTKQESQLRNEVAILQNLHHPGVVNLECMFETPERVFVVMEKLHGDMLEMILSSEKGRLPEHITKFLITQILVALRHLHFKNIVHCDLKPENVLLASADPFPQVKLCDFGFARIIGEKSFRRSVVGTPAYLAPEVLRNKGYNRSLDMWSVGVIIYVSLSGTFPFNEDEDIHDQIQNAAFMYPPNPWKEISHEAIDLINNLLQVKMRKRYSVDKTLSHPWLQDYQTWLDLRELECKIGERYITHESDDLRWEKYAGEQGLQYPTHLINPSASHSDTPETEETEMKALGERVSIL
The following applies: at 0.1 µM.

The target in experiment [9] is T2, Serine/threonine-protein kinase D1 (Homo sapiens). The following applies: at 1 µM.
The target of experiment [10] is T3, Serine/threonine-protein kinase D2 (Homo sapiens) (UniProt Q9BZL6).
T3 sequence (whole entry): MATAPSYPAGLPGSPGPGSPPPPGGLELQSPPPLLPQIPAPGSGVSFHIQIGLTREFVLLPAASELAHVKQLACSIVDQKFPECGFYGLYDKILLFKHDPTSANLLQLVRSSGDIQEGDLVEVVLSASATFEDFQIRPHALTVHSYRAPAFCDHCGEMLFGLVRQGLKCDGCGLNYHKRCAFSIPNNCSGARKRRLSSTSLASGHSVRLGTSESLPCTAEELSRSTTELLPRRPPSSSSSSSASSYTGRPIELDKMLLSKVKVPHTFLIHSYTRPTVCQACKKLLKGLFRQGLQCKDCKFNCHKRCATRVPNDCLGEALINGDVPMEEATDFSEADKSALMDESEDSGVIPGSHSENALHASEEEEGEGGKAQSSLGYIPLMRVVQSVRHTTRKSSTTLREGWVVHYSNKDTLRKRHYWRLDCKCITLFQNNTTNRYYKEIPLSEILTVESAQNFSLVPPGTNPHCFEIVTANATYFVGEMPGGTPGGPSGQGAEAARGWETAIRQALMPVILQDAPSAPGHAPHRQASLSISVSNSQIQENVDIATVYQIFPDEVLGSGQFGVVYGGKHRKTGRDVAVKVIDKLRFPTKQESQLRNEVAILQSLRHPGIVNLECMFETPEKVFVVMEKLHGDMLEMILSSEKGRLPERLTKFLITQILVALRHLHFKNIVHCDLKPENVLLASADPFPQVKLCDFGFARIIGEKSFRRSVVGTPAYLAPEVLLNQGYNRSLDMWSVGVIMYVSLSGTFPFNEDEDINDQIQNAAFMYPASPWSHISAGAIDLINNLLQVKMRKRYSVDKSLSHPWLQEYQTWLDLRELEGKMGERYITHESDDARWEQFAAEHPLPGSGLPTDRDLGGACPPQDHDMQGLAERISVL
The settings on record: at 0.1 µM.

Experiment [11] addresses T3, Serine/threonine-protein kinase D2 (Homo sapiens). The following applies: at 1 µM.
The target of experiment [12] is T4, Serine/threonine-protein kinase D3 (Homo sapiens) (UniProt O94806).
T4 sequence (whole entry): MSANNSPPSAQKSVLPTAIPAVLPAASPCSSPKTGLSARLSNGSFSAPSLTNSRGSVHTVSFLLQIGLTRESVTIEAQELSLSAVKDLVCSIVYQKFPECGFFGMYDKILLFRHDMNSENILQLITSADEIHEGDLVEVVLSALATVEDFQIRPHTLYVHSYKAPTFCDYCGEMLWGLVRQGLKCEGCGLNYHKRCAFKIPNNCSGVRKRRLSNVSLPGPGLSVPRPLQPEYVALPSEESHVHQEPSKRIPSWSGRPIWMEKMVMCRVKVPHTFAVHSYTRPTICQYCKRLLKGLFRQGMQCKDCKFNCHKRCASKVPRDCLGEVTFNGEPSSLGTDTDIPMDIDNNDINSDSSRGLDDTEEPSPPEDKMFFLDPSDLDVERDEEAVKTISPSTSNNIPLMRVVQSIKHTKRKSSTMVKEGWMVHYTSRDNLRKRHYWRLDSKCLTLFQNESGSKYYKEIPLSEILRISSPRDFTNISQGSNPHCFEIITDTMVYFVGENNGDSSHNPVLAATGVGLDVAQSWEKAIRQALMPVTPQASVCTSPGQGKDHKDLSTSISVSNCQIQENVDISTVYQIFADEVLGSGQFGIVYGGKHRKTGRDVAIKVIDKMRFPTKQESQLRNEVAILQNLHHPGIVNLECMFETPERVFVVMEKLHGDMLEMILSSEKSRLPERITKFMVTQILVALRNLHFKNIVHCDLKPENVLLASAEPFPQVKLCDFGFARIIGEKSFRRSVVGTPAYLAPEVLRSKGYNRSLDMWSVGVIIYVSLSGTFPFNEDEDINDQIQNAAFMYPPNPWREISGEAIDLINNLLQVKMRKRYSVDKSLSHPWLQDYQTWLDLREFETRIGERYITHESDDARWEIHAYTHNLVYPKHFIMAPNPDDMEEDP
The settings on record: at 0.1 µM.

The target in experiment [13] is T4, Serine/threonine-protein kinase D3 (Homo sapiens). The settings on record: at 1 µM.
The target of experiment [14] is T5, cGMP-dependent protein kinase 1 (Homo sapiens) (UniProt Q13976).
T5 sequence (whole entry): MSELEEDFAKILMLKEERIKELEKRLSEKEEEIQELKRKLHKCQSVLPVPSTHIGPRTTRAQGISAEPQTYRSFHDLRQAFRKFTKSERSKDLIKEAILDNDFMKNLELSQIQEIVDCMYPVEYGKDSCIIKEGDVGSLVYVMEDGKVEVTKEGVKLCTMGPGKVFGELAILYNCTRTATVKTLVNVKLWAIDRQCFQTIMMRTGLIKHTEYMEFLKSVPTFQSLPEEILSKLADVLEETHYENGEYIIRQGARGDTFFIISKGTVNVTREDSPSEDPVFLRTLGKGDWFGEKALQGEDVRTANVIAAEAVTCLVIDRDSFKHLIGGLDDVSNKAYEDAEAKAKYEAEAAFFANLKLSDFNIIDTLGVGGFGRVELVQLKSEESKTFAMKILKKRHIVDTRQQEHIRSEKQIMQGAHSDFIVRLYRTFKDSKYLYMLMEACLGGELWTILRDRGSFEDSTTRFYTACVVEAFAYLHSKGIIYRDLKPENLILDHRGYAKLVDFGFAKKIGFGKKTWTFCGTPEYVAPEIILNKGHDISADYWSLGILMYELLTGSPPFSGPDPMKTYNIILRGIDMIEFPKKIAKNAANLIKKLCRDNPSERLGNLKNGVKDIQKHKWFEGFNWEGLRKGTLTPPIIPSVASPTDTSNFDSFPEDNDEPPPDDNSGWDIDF
The settings on record: at 0.1 µM.

Experiment [15] deals with T5, cGMP-dependent protein kinase 1 (Homo sapiens). The following applies: at 1 µM.
For experiment [16], the target named is T6, cGMP-dependent protein kinase 2 (Homo sapiens) (UniProt Q13237).
T6 sequence (whole entry): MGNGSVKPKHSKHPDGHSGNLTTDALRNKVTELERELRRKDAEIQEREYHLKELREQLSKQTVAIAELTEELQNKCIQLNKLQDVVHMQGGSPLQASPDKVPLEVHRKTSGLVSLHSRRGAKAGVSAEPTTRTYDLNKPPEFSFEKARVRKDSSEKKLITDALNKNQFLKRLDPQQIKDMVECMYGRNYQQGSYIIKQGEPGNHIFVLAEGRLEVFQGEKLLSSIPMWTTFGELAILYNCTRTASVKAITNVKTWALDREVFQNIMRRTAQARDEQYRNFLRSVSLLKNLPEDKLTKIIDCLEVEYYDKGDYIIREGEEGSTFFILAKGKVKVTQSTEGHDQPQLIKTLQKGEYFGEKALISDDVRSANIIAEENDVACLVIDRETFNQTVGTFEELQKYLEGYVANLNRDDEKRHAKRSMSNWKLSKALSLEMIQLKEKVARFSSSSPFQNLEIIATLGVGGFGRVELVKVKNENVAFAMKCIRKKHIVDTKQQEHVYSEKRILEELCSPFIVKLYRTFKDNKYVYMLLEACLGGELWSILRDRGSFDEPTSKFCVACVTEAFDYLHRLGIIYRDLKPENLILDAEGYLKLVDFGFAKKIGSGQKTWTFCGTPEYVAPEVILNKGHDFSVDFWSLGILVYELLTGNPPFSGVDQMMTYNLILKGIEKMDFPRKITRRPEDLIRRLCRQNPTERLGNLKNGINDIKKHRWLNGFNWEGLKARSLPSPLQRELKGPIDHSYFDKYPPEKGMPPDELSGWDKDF
The following applies: at 0.1 µM.

Experiment [17] has as its target T6, cGMP-dependent protein kinase 2 (Homo sapiens). The following applies: at 1 µM.
The target of experiment [18] is T7, cAMP-dependent protein kinase catalytic subunit PRKX (Homo sapiens) (UniProt P51817).
T7 sequence (whole entry): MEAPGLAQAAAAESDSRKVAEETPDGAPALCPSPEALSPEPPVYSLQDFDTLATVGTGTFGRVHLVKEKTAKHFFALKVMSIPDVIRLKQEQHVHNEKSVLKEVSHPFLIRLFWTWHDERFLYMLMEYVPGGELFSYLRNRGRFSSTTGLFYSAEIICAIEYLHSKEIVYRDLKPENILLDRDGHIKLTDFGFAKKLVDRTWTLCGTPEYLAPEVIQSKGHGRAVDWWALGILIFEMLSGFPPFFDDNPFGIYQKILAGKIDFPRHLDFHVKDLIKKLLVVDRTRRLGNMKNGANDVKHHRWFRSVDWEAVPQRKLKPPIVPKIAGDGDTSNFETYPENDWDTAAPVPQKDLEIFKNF
The settings on record: at 0.1 µM.

The target in experiment [19] is T7, cAMP-dependent protein kinase catalytic subunit PRKX (Homo sapiens). The following applies: at 1 µM.
In experiment [20] the target is Rho-associated protein kinase 1 (Homo sapiens) (UniProt Q13464). The following applies: at 0.1 µM.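 Further: values are mean percent inhibition of ROCK1.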
Sequence of Rho-associated protein kinase 1 (Homo sapiens) (Q13464 2-1354 limits assumed): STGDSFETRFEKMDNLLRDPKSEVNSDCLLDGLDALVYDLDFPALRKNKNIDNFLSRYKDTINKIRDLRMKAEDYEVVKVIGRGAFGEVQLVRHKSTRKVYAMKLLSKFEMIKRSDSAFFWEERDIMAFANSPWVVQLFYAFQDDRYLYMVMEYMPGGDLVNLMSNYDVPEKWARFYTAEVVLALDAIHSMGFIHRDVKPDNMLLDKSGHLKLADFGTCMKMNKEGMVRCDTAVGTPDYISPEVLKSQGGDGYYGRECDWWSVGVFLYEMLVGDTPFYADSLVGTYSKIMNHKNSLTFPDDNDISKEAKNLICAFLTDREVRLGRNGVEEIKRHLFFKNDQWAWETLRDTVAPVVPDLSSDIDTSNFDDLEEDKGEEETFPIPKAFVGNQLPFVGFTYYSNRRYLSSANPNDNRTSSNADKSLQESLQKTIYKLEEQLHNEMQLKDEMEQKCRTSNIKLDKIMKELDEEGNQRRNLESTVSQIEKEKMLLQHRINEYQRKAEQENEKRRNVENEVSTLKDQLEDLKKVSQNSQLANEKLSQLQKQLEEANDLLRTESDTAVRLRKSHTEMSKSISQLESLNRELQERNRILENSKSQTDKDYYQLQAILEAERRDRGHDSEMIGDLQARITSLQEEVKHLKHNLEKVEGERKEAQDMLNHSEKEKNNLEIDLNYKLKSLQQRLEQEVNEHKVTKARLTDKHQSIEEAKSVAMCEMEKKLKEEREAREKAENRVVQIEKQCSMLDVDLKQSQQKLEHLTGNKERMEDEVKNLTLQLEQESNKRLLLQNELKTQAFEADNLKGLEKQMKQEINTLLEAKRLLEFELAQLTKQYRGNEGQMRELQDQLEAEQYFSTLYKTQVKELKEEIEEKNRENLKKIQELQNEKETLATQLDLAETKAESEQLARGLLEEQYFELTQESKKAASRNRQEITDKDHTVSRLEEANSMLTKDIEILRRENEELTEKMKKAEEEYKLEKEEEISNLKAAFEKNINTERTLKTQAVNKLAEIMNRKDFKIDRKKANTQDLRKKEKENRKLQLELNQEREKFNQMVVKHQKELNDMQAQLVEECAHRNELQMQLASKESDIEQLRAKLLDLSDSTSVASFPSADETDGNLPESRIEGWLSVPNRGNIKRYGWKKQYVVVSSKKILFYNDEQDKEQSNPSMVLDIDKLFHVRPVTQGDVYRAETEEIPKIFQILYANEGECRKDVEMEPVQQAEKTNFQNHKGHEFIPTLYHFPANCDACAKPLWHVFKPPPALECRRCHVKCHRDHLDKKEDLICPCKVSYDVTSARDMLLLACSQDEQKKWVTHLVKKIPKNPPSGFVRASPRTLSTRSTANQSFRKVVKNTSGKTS

Sequence of Protein kinase C beta type (Homo sapiens) (P05771 2-671 limits assumed): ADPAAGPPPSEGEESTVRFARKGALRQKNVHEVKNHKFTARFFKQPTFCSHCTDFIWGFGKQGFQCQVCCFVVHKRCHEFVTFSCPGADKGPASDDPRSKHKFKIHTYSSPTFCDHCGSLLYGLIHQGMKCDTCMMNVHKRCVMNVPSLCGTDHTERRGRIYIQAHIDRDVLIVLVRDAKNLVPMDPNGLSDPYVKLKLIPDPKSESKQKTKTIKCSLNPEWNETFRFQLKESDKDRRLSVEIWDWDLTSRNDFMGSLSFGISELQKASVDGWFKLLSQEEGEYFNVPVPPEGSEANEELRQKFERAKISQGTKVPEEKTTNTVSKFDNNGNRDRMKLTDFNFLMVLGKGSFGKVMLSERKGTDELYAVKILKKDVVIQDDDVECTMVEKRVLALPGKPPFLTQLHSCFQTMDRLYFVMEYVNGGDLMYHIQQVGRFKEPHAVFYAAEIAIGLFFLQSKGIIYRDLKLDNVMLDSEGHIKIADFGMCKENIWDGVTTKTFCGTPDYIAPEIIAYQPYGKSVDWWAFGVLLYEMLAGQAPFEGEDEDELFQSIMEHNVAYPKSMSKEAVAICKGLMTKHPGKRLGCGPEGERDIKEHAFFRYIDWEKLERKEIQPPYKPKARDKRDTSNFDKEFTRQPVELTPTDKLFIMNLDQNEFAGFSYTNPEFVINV
Sequence of Protein kinase C theta type (Homo sapiens) (Q04759 whole entry, looked up): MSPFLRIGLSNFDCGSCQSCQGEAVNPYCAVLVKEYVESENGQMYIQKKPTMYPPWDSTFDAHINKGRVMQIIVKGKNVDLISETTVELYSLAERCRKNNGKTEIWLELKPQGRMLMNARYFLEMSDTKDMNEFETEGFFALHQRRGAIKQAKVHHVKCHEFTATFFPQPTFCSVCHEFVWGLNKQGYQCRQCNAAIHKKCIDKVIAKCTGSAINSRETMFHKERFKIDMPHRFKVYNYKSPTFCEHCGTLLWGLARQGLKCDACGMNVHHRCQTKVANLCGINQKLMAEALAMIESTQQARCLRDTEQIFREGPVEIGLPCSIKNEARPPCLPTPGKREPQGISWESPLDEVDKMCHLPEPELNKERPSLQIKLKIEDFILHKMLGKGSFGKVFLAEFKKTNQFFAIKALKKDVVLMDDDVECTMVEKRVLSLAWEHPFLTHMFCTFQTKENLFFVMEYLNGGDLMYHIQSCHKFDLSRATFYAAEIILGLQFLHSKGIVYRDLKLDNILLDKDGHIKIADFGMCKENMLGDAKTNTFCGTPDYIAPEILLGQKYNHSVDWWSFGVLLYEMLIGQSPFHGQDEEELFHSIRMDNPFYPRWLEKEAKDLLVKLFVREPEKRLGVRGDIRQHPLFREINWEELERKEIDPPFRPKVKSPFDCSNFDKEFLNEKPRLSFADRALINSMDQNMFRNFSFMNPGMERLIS

Regarding `Cc1cccc(Nc2ncc(-c3ccccc3)o2)c1`, the inhibition in [1] is 7.25%; in experiment [2], 1.43%; in experiment [3], 2.2%; in experiment [4], 4.9%; in experiment [5], 6.83%; in experiment [6] it was 2.39%. In addition, the inhibition came to 7.38% in experiment [7]; 3.07% in experiment [8]; 5.44% in experiment [9]; 3.21% in [10]; 3.61% in experiment [11]; 2.84% in experiment [12]. Further, the inhibition in experiment [13] was found to be 4.5%; in [14], 5.35%; in [15] it was 11.3%; in experiment [16], 6.06%; in experiment [17], 10.7%; in [18], 11.3%. In addition, the inhibition in experiment [19] turned out to be 12%; in experiment [20], 1.64%.

For the origin of these results see ChEMBL document CHEMBL1961873, “Compounds: GSK PKIS; Assays: Nanosyn kinase panel” (2012).
